Test results taken from PubChem BioAssay.
Activity calls are given as the source filed them.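 How the source made its calls, unless noted: active means compound raises GLP1 secretion from the human gut endocrine cells, with no numeric limit stated; inactive means the rest.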

How the values were obtained:
[1] = Wnt pathway potentiators raising nuclear beta-catenin – imaging, WNT3A-conditioned medium, mouse C2C12, NPC library, primary screen (AID 1117326; in the data active means nuclear beta-catenin stimulation mostly above about 4.2%, no sharp cut-off; inactive means mostly below about 10%); settings: stronger effect = higher value
[2] = stimulators of insulin release from INS-1E, primary screen, cell-based, 5 mM glucose, NPC library (AID 1117329;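 active means compound raises insulin release from rat beta cells at 5 mM glucose, no numeric limit stated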); settings: rat INS-1E insulin secretion, at 10 µM, stronger effect = higher value
[3] = growth inhibition of GSK3B-pretreated HCT116 cells – cell-based, CellTiter-Glo, 0.2 to 20 µM (AID 1117336;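 active means compounds lowering colon cancer cell viability after pretreatment blocking the GSK3B kinase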); settings: HCT116 viability after GSK3B inhibitor, at 20 µM, stronger effect = higher value
[4] = inhibition of endothelial tube formation, primary screen, imaging, VEGF stimulated, CD31 staining, tube area, NPC library (AID 1117340;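 active means compound that reduces growth-factor-driven endothelial tube area in a mixed cell culture, no cutoff stated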); settings: VEGF-stimulated ADSC/ECFC co-culture, at 10 µM, stronger effect = higher value
[5] = GLP1 release stimulators, primary, NCI-H716, NPC library (AID 1117341); settings: NCI-H716 cells, at 10 µM, stronger effect = higher value
[6] = HCT116 colon cancer cell growth inhibition, primary screen, CellTiter-Glo luminescence, NPC library (AID 1117342;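 active means compounds that lower survival of HCT116 colon cancer cells in the luminescence readout, no numeric limit stated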); settings: at 20 µM (top of the series)
[7] = reduced SW480 viability measured with CellTiter-Glo, NPC library, primary (AID 1117343;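 active means compounds that lower viability of the colon cancer cells in the luminescence readout, with no numeric limit stated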); settings: CellTiter-Glo luminescence; at 20 µM (top of the series) unless noted
[8] = NPC library primary testing for decreased DLD-1 cell viability via CellTiter-Glo (AID 1117346;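 active means compounds that lower survival of DLD-1 colon cancer cells in the luminescence readout, no cutoff given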); settings: DLD-1 viability, CellTiter-Glo luminescence; at 20 µM (top of the series)
[9] = target: Mitogen-activated protein kinase 7 (Homo sapiens) (UniProt Q13164); test: Gal4-ERK5 driven luciferase induction – cell-based, HTS, primary screen (AID 1508626;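 active means luciferase signal above three times the same-plate solvent-only control wells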;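 further: luciferase driven by Gal4-ERK5 fusion binding five Gal4 sites before minimal TATA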); settings: HeLa Gal4-ERK5 transactivation, 18 h, at 5 µM, stronger effect = higher value
[10] = target: NAD(+) hydrolase SARM1 (Homo sapiens) (UniProt Q6SZW1); test: blocking NAD cleavage by SARM1 SAM-TIR – cell lysate, NAD-Glo luminescence (AID 1508614;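 active means compound whose remaining NAD level is above about 45 nM, limit read from the data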); settings: SAM-TIR HEK293T lysate NADase, at 1 µM, stronger effect = higher value
NAD(+) hydrolase SARM1 (Homo sapiens), sequence (Q6SZW1 whole entry, looked up): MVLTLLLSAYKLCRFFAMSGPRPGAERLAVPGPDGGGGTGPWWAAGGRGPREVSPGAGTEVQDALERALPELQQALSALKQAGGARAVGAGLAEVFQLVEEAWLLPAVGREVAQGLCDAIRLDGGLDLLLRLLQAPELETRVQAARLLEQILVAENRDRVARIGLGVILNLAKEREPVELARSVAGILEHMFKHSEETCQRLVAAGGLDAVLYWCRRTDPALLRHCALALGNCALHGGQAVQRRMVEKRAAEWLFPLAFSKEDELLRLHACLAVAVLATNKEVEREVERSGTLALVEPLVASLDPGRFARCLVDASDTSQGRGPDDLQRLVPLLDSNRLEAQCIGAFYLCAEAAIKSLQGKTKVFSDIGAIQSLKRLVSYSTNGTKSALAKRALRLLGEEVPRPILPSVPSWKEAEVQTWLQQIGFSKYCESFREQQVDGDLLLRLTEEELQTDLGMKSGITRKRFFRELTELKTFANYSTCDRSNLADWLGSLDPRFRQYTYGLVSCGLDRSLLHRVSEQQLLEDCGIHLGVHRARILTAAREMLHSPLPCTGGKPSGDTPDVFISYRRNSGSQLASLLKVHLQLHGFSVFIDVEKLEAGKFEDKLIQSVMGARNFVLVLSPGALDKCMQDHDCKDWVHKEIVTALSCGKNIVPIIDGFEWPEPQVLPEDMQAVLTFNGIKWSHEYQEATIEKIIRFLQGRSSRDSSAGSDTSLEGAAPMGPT

Mitogen-activated protein kinase 7 (Homo sapiens), sequence (Q13164 whole entry, looked up, the tested form may be a part): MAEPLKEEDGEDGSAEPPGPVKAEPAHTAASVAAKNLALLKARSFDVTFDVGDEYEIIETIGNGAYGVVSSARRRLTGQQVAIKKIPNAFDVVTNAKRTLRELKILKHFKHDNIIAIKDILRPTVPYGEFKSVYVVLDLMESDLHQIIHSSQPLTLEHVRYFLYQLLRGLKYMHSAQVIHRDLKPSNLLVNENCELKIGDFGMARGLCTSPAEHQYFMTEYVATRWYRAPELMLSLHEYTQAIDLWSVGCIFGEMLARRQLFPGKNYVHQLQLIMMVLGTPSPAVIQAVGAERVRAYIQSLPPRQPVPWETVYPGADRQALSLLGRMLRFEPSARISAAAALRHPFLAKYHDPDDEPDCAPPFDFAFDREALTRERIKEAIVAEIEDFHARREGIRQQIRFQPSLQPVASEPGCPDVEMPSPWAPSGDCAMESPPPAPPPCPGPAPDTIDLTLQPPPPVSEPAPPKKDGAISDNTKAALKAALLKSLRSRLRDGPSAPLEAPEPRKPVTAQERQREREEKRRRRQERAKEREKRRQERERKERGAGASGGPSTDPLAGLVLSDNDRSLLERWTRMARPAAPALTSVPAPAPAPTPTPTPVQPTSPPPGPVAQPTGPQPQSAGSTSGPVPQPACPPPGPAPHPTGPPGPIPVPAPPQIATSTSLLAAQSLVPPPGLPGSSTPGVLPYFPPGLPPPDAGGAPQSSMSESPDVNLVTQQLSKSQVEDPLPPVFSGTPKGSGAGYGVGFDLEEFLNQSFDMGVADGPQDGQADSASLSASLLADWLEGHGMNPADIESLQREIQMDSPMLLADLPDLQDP

| SMILES | nuclear beta-catenin stimulation ([1]; at 10 µM) | nuclear beta-catenin stimulation ([1]; stimulation, at 2 µM) [%] | insulin secretion stimulation [2] | viability decrease [3] | tube area decrease [4] | GLP1 secretion stimulation [5] | inhibition of viability [6] | viability decrease (inhibition) [7] | viability decrease (inhibition) [8] | luciferase signal [9] | remaining NAD [10] |
| --- | --- | --- | --- | --- | --- | --- | --- | --- | --- | --- | --- |
| CC(C)=CCC[C@@](C)(O)[C@H]1CC=C(C)CC1 | 1.8% (inactive) | 4 | 3.6% (inactive) | -34.3% (inactive) | 5% (inactive) | 2.7% (inactive) | -4.77% (inactive) | -13% (inactive) | -9.9% (inactive) | 32 AU (inactive) |  |
| CCCCC(=O)O[C@]1(C(=O)CO)CC[C@H]2[C@@H]3CCC4=CC(=O)CC[C@]4(C)[C@H]3[C@@H](O)C[C@@]21C | -1.9% (inactive) | 0.1 | 1.5% (inactive) | -12.8% (inactive) | -17.7% (inactive) | -1.5% (inactive) | 7.7% (inactive) | 6.4% (inactive) | -15.9% (inactive) | 72 AU (inactive) | 10 nM (inactive) |
| CN(C)CCCO[C@@H]1[C@H]2OC(C)(C)O[C@H]2O[C@@H]1C(O)CO (some centres undefined) | -2% (inactive) | -1 | 0.9% (inactive) | 24.4% (inactive) | -18.7% (inactive) | 0.3% (inactive) | 55.2% (active) | 13.2% (inactive) | 66.4% (active) |  |  |
| CCC(C(=O)OCCOCCN(CC)CC)c1ccccc1 (centres undefined) | 1.3% (inactive) | -2.5 | 5.45% (inactive) |  |  | 7.5% (inactive) |  |  |  |  |  |
| CC(=O)Oc1ccc2c(c1)CC[C@@H]1[C@@H]2CC[C@]2(C)[C@@H](O)CC[C@@H]12 | 6.2% (inactive) | 4.6 | 1.3% (inactive) | 13.1% (inactive) | -71.2% (inactive) | 1.6% (inactive) | 41.6% (inactive) | 72.9% (active) | 35.2% (inactive) | 36 AU (inactive) |  |
| O=C(OCc1ccccc1)c1cccnc1 | -0.5% (inactive) | -2.3 | 0.3% (inactive) |  |  | -1.9% (inactive) |  |  |  |  |  |
| CC(=O)N(c1onc(C)c1C)S(=O)(=O)c1ccc(N)cc1 | 0.7% (inactive) | 0.2 | -0.8% (inactive) | -73.1% (inactive) | -1% (inactive) | -0.8% (inactive) | -3.87% (inactive) | 30.4% (inactive) | 5.3% (inactive) | 40 AU (inactive) |  |
| O=C1OC2(c3ccccc31)c1cc(I)c(O)c(I)c1Oc1c2cc(I)c(O)c1I | 1.2% (inactive) | 1.9 | 1.6% (inactive) | -45.8% (inactive) | 12% (inactive) | 24.3% (active) | -2.6% (inactive) | 24.4% (inactive) | -14.4% (inactive) |  | 10 nM (inactive) |
| O=C(O)C1(C(=O)O)CCC1.[NH2-].[NH2-].[Pt+2] | 0% (inactive) | -2.2 | -0.3% (inactive) | 67.5% (active) | 55.4% (active) | 3% (inactive) | 31.7% (inactive) | 2.3% (inactive) | 5.7% (inactive) | 40 AU (inactive) | 10 nM (inactive) |
